Experimental data reported in PubChem BioAssay (Tox21).
Values joined by “and” are separate entries in the source; they are usually repeats but may differ in a detail not shown here. Equal values may be shown once. Inconclusive results are not listed. Where a call stands in place of a potency, no number is given. A structure can be active in one record and inactive in another. Active and inactive are the calls of the source. Calls come from the whole dose curve; as a rule, active = well fitted curve in the direction sought with a large enough effect in the repeat runs; inconclusive = weak or mixed curves; inactive = no such curve, though single readings can be large; an effect the other way counts as inactive or inconclusive.

Assay: Caspase-3/7 induction in CHO-K1 cells by small molecules, qHTS cell viability counter screen (AID 1346979); note: nearly all actives have a fitted effect of over 35% in size; note: potency is the fitted concentration of half-maximal effect
Details: CellTiter-Fluor fluorescence, 17 h; series mostly up to 92.4 µM; activity change, negative = cytotoxicity: at the top concentration
Outline: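 Viability readout by fluorescence (CellTiter-Fluor) on wild-type CHO-K1 cells exposed for 16hr at 37C and 5% CO2 to compounds delivered in DMSO; reagent incubated 1hr before reading.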

Row | SMILES | activity change, negative = cytotoxicity | Potency
1 | Oc1ccc(OCc2ccccc2)cc1 | 11% [at 42.5 µM] (inactive) | 
2 | CCOC(=O)C1OC1c1ccccc1 (stereo not drawn) |  | inactive
3 | O=C(O)c1ccc([N+](=O)[O-])cc1 |  | inactive
4 | Cc1cc(=O)[nH]c(C(C)C)n1 |  | inactive
5 | NC(=O)/N=N/C(N)=O |  | inactive
6 | CCCCCCCCCCCCOCC1CO1 (stereo not drawn) |  | inactive
7 | O=S(=O)(O)CCS |  | inactive
8 | O=C(O)c1cc(-c2ccccc2)nc2ccccc12 | 4.31% [at 42.5 µM] (inactive) | 
9 | OC1CCCC1 |  | inactive
10 | Cc1ccc(N)c(S(=O)(=O)O)c1 |  | inactive
11 | CCCCOCCOCCOC(=O)CCCCC(=O)OCCOCCOCCCC |  | inactive
12 | CCCCC(CC)COC(C)=O (stereo not drawn) |  | inactive
13 | CC1=C(/C=C/C(C)=C/C=C/C(C)=C/CO)C(C)(C)CCC1 |  | 69.4 µM (active)
14 | Cc1cc(Cc2ccc(N)c(C)c2)ccc1N |  | inactive
15 | NCCc1ccc(O)c(O)c1 |  | 61.3 µM (active) and inactive
16 | C=C(C#N)C(=O)OCC |  | inactive and 61.1 µM (active)
17 | O=[N+]([O-])C(CO)(CO)CO |  | 1.7 µM (active) and inactive
18 | NS(=O)(=O)c1cc2c(cc1Cl)NC=NS2(=O)=O |  | inactive

Row | SMILES | activity change, negative = cytotoxicity | Potency
19 | CCOC(=O)/C=C\C(=O)OCC |  | inactive
20 | CC(C)(N=C=O)c1cccc(C(C)(C)N=C=O)c1 |  | inactive
21 | CC[Si](OC(C)=O)(OC(C)=O)OC(C)=O |  | inactive
22 | C=C(C)C(=O)OCCCCCCCCCCCC |  | inactive
23 | C=C(C)C(=O)OCCC[Si](OC)(OC)OC |  | inactive
24 | COCC(C)O (stereo not drawn) |  | inactive
25 | O=C1CCCCC1 |  | inactive
26 | CCCCCCCCCCCCN |  | inactive and 30.6 µM (active)
27 | CC1CC(OC(=O)c2ccccc2O)CC(C)(C)C1 (stereo not drawn) |  | inactive
28 | O=Nc1ccc(O)cc1 |  | 47.4 µM (active) and inactive
29 | CC1(C)O[C@@H]2C[C@H]3[C@@H]4C[C@H](F)C5=CC(=O)CC[C@]5(C)[C@H]4[C@@H](O)C[C@]3(C)[C@]2(C(=O)CO)O1 |  | inactive
30 | C[C@@H]1O[C@@H](OC[C@H]2O[C@@H](Oc3c(-c4ccc(O)c(O)c4)oc4cc(O)cc(O)c4c3=O)[C@H](O)[C@@H](O)[C@@H]2O)[C@H](O)[C@H](O)[C@H]1O | -9.66% [at 42.5 µM] (inactive) | 
31 | Clc1ccc(Cl)c(Cl)c1Cl |  | inactive
32 | CC(C)Cc1ccccc1 |  | inactive
33 | C=C(C)C(=O)OCC(CC)(COC(=O)C(=C)C)COC(=O)C(=C)C |  | inactive
34 | O=C(c1cc(O)c(O)c(O)c1)c1ccc(O)c(O)c1O |  | 48.4 µM (active) and 54.5 µM (active) and 29.8 µM (active)
35 | C=C(C)C(=O)OCCCCCC | 3.51% (inactive) | 

Assay: Caspase-3/7 induction in CHO-K1 cells by small molecules, qHTS assay (AID 1346980); note: nearly all actives have a fitted effect of over 15% in size
Details: CHO-K1 caspase-3/7 induction, Caspase-Glo luminescence, 17 h; series mostly up to 92.4 µM; caspase-3/7 activation: at the top concentration
Outline: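 Wild-type cells were seeded at 1,500 per well and settled 5 hr at 37 C, 5% CO2, then exposed to DMSO-dissolved compounds for 17 hr. Caspase-Glo 3/7 reagent was added, and luminescence was read after 30min at room temperature.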

Row | SMILES | Potency
36 | Nc1cc(-c2ccncc2)c[nH]c1=O | inactive
37 | Oc1ccc(OCc2ccccc2)cc1 | inactive
38 | O=C(O)c1ccc([N+](=O)[O-])cc1 | inactive
39 | Cc1cc(=O)[nH]c(C(C)C)n1 | inactive
40 | NC(=O)/N=N/C(N)=O | inactive
41 | O=C(O)c1cc(-c2ccccc2)nc2ccccc12 | inactive
42 | OC1CCCC1 | inactive
43 | COC(=O)c1ccccc1O | inactive
44 | CC1=C(/C=C/C(C)=C/C=C/C(C)=C/CO)C(C)(C)CCC1 | inactive
45 | NCCc1ccc(O)c(O)c1 | inactive
46 | C=C(C#N)C(=O)OCC | inactive
47 | NS(=O)(=O)c1cc2c(cc1Cl)NC=NS2(=O)=O | inactive
48 | CC(C)(N=C=O)c1cccc(C(C)(C)N=C=O)c1 | inactive
49 | CC[Si](OC(C)=O)(OC(C)=O)OC(C)=O | inactive
50 | C=C(C)C(=O)OCCCCCCCCCCCC | inactive
51 | O=C1CCCCC1 | inactive
52 | CCCCCCCCCCCCN | inactive
53 | CC1CC(OC(=O)c2ccccc2O)CC(C)(C)C1 (stereo not drawn) | inactive
54 | O=Nc1ccc(O)cc1 | inactive
55 | C[C@@H]1O[C@@H](OC[C@H]2O[C@@H](Oc3c(-c4ccc(O)c(O)c4)oc4cc(O)cc(O)c4c3=O)[C@H](O)[C@@H](O)[C@@H]2O)[C@H](O)[C@H](O)[C@H]1O | inactive
56 | Clc1ccc(Cl)c(Cl)c1Cl | inactive
57 | CC(C)Cc1ccccc1 | inactive
58 | OCC#CCO | inactive
59 | O=C(c1cc(O)c(O)c(O)c1)c1ccc(O)c(O)c1O | inactive
60 | C=C(C)C(=O)OCCCCCC | inactive

Assay: Caspase-3/7 induction in HepG2 cells by small molecules, qHTS cell viability counter screen (AID 1346981); note: nearly all actives have a fitted effect of over 30% in size; note: potency is the fitted concentration of half-maximal effect
Details: CellTiter-Fluor fluorescence, 17 h; series mostly up to 92.4 µM; activity change, negative = cytotoxicity: at the top concentration
Outline: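 Treatment of HepG2 cells with DMSO-delivered compounds ran 16 hr at 37 C following a 5-hr pre-incubation of 2,000 cells/well. CellTiter-Fluor fluorescence, read after 1 hr, served as the viability measure in a qHTS format.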

Row | SMILES | Potency | activity change, negative = cytotoxicity
61 | Nc1cc(-c2ccncc2)c[nH]c1=O | inactive | 
62 | Oc1ccc(OCc2ccccc2)cc1 | inactive | 
63 | CCOC(=O)C1OC1c1ccccc1 (stereo not drawn) | inactive | 
64 | O=C(O)c1ccc([N+](=O)[O-])cc1 | inactive | 
65 | Cc1cc(=O)[nH]c(C(C)C)n1 | inactive | 
66 | NC(=O)/N=N/C(N)=O | inactive | 
67 | CCCCCCCCCCCCOCC1CO1 (stereo not drawn) | inactive | 
68 | O=S(=O)(O)CCS | inactive | 
69 | O=C(O)c1cc(-c2ccccc2)nc2ccccc12 |  | 1.85% [at 42.5 µM] (inactive)
70 | OC1CCCC1 | inactive | 
71 | COC(=O)c1ccccc1O | inactive | 
72 | Cc1ccc(N)c(S(=O)(=O)O)c1 | inactive | 
73 | CCCCOCCOCCOC(=O)CCCCC(=O)OCCOCCOCCCC |  | 9.81% (inactive)
74 | CCCCC(CC)COC(C)=O (stereo not drawn) | inactive | 
75 | CC1=C(/C=C/C(C)=C/C=C/C(C)=C/CO)C(C)(C)CCC1 | inactive | 
76 | Cc1cc(Cc2ccc(N)c(C)c2)ccc1N | inactive | 
77 | NCCc1ccc(O)c(O)c1 | 68.8 µM (active) and inactive | 
78 | C=C(C#N)C(=O)OCC | inactive | 
79 | O=[N+]([O-])C(CO)(CO)CO | 4.26 µM (active) and inactive | 

Row | SMILES | Potency | activity change, negative = cytotoxicity
80 | NS(=O)(=O)c1cc2c(cc1Cl)NC=NS2(=O)=O | inactive | 
81 | CCOC(=O)/C=C\C(=O)OCC | inactive | 
82 | CC(C)(N=C=O)c1cccc(C(C)(C)N=C=O)c1 | inactive | 
83 | CC[Si](OC(C)=O)(OC(C)=O)OC(C)=O |  | 4.8% (inactive)
84 | C=C(C)C(=O)OCCCCCCCCCCCC | inactive | 
85 | C=C(C)C(=O)OCCC[Si](OC)(OC)OC | inactive | 
86 | COCC(C)O (stereo not drawn) | inactive | 
87 | O=C1CCCCC1 | inactive | 
88 | CCCCCCCCCCCCN | inactive | 
89 | CC1CC(OC(=O)c2ccccc2O)CC(C)(C)C1 (stereo not drawn) | inactive | 
90 | O=Nc1ccc(O)cc1 |  | -2.35% (inactive)
91 | CC1(C)O[C@@H]2C[C@H]3[C@@H]4C[C@H](F)C5=CC(=O)CC[C@]5(C)[C@H]4[C@@H](O)C[C@]3(C)[C@]2(C(=O)CO)O1 | inactive | 
92 | C[C@@H]1O[C@@H](OC[C@H]2O[C@@H](Oc3c(-c4ccc(O)c(O)c4)oc4cc(O)cc(O)c4c3=O)[C@H](O)[C@@H](O)[C@@H]2O)[C@H](O)[C@H](O)[C@H]1O |  | -9.93% [at 42.5 µM] (inactive)
93 | Clc1ccc(Cl)c(Cl)c1Cl |  | -4.71% (inactive)
94 | CC(C)Cc1ccccc1 |  | 3.08% (inactive)
95 | OCC#CCO |  | -7.82% (inactive)
96 | C=C(C)C(=O)OCC(CC)(COC(=O)C(=C)C)COC(=O)C(=C)C | inactive | 
97 | O=C(c1cc(O)c(O)c(O)c1)c1ccc(O)c(O)c1O | 54.3 µM (active) and 30.6 µM (active) | 
98 | C=C(C)C(=O)OCCCCCC | inactive | 
